Among all 310,000 compounds or so, about 18,000 (5.8%) were called active. Inconclusive results (about 22%) are left out. The list comes from a sample in which actives are over-represented; it also holds similar structures and randomly drawn compounds. Values without a mark were called inactive. Calls come from the whole dose curve; as a rule, active = well fitted inhibition curve with a large enough effect; inconclusive = small, poorly fitted or top-dose-only effect, or another doubt; inactive = no such curve, though single readings can be large or run the other way.
test: Primary qHTS for delayed death inhibitors of the malarial parasite plastid, 48 hour incubation; settings: P. falciparum luciferase growth in erythrocytes; series mostly up to 28.7 µM; activity change, negative = inhibition: at the top concentration
Text: The goal of this screen is to discover new antimalarial compounds that act by inhibiting the development of the apicoplast in the malarial parasite Plasmodium falciparum. The biochemical processes that make this organelle essential for erythrocytic stage parasites are not well understood. However, antibiotics such as azithromycin and tetracycline, which target the apicoplast translational machinery, have a potent antimalarial effect.
We have developed a cell-based assay that measures parasite growth based on the expression of an integrated copy of a firefly luciferase reporter. To detect small molecules that cause this "delayed death" phenotype, erythrocytes infected with the luciferase-expressing parasites were incubated with compounds for either one or two generations, corresponding to 48 and 96 hours, respectively. Compounds that inhibit parasite growth in the second generation, but not the first, should be enriched in antimalarials that target the apicoplast. Growth inhibition is detected by a decrease in luciferase activity.
Assay Provider: David Fidock and Eric Ekland, Columbia University
Keywords: NIH Roadmap, MLPCN, MLI, MLSMR, qHTS, NCGC, qHTS, malaria, luciferase, viability
Four microliters of culture medium (RPMI 1640 with 0.5% w/v Albumax (GIBCO), 24 mM sodium bicarbonate and 10 ug/mL gentamycin) were dispensed by a Multi-drop Combi into white solid 1536-well plates (Grenier) and 23 nL compound was added by a pin tool. Four microliters of infected erythrocytes (2% hematocrit, 0.1% parasitemia final concentration) in culture medium were dispensed and the plates incubated for 48 hours at 37 C in 5% CO2. Two microliters of luciferase detection reagent was added and luminescence was detected by a ViewLux (PerkinElmer) reader.
% is set by controls: 0 for no effect and ±100 for the full control effect; potency is the fitted concentration of half-maximal effect.

For `COc1ccc(-c2cc(=O)oc3cc(OC(C)C(=O)NCC4CCC(C(=O)O)CC4)ccc23)cc1` (stereo unspecified), which “activity change, negative = inhibition” value is on record?
Its value is -13.5%.

Which “activity change, negative = inhibition” value does the source give for `NC(=O)Nc1cccc(C(F)(F)F)c1` here?
Its value is 25.6%.

For `Cn1c(C(=O)NCCN2CCc3ccccc3C2)cc2c(=O)[nH]c3ccccc3c21`, which Potency is on record?
Its Potency is 13.1 µM (active).

For `CCN1CCN(c2ccc([N+](=O)[O-])cc2C(=O)c2ccc(Cl)cc2)CC1`, which “activity change, negative = inhibition” value is on record?
The value was 0%.

With `CC(=O)NC(=O)c1ccccc1O` as the compound, how does the “activity change, negative = inhibition” value read?
The value was -11.5%.

With `CCc1nnc(NC(=O)CSCc2cc(=O)n3cc(C)sc3n2)s1` as the compound, how does the “activity change, negative = inhibition” value read?
The value was -17.5%.

With `Cc1noc(C)c1COC(=O)COc1ccc(-c2ccccc2)cc1` as the compound, how does the “activity change, negative = inhibition” value read?
The value was 34.9%.

With `O=C(NCCc1ccc(C(F)(F)F)cc1)c1ccc2c(c1)OCO2` as the compound, how does the “activity change, negative = inhibition” value read?
Its value is 13%.

With `COCCCNc1nc2c(-c3cccc(C)c3)nnn2c2ccc(Cl)cc12` as the compound, how does the “activity change, negative = inhibition” value read?
The value was -9.36%.

With `Cc1nn(Cc2ccccc2)c(C)c1NS(=O)(=O)c1ccccc1` as the compound, how does the “activity change, negative = inhibition” value read?
Its value is 8.53%.

For `Cc1nc(/N=C(\N)NC(=O)NC2CCCCC2)nc2ccccc12`, which Potency is on record?
The Potency was 2.94 µM (active).

Which “activity change, negative = inhibition” value does the source give for `Cc1ccc(C(CNC(=O)Nc2ccccc2)N2CCN(C)CC2)cc1` (stereo unspecified) here?
Its value is 6.15%.

With `COc1ccc(NC(=O)CSc2nc3ccccc3c(=O)n2C)cc1` as the compound, how does the Potency read?
Its Potency is 9.28 µM (active).

With `COc1ccc2nc(/N=C(\N)NC(=O)Nc3ccccc3)nc(C)c2c1` as the compound, how does the Potency read?
Its Potency is 1.85 µM (active).

Which Potency does the source give for `Cc1ccc(NC(=O)CN2CCC3(O)CCCCC3C2c2ccc3c(c2)OCO3)c(C)c1` (stereo unspecified) here?
The Potency was 10.4 µM (active).

Which “activity change, negative = inhibition” value does the source give for `COCCCNC(=O)C1CC(=O)N(CCc2ccc(F)cc2)C1` (stereo unspecified) here?
The value was 34.4%.

With `COC(=O)c1ccc(CSc2nnc(N)s2)o1` as the compound, how does the “activity change, negative = inhibition” value read?
Its value is 39%.

For `Cc1cc(C)c(S(=O)(=O)Nc2c(C)n(C)n(-c3ccccc3)c2=O)cc1[N+](=O)[O-]`, which “activity change, negative = inhibition” value is on record?
Its value is -7.18%.

Which Potency does the source give for `COc1ccc(-n2c(C)cc(C(=O)CN3C(=O)NC4(CCc5ccccc54)C3=O)c2C)cc1` (stereo unspecified) here?
Its Potency is 4.15 µM (active).

With `COc1ccccc1-c1n[nH]c2c1[C@H](C)CC[C@H]2C(C)C` as the compound, how does the “activity change, negative = inhibition” value read?
Its value is 48.4%.

For `CCO[C@@H]1OC(C(=O)N2CCOCC2)=C[C@H](C)[C@H]1CCCO`, which “activity change, negative = inhibition” value is on record?
Its value is 12.4%.

For `Cc1c(C(C)(C)O)[nH]c2ccc(C#N)cc12`, which “activity change, negative = inhibition” value is on record?
The value was 25.6%.

With `O=C(O)CCC(=O)Nc1ccc(OCC2CCCO2)cc1` (stereo unspecified) as the compound, how does the “activity change, negative = inhibition” value read?
The value was -4.69%.

With `O=C(O)C1CC=C(Cl)CC1C(=O)NCc1ccccc1` (stereo unspecified) as the compound, how does the “activity change, negative = inhibition” value read?
The value was 1.48%.

For `Cc1ccc(SCc2c(C(=O)N/N=C/c3cccnc3)nnn2-c2nonc2N)cc1`, which “activity change, negative = inhibition” value is on record?
Its value is 9.31%.

With `O=C(CN1CCN(C(=O)c2ccco2)CC1)Nc1ccc(Cl)c(C(F)(F)F)c1` as the compound, how does the “activity change, negative = inhibition” value read?
Its value is -1.32%.

For `CN(C(=O)CN1C(=O)NC(C)(CCc2ccccc2)C1=O)c1ccccc1` (stereo unspecified), which “activity change, negative = inhibition” value is on record?
The value was -15.5%.

With `CC1CN(C(=O)CCC(=O)NCc2cccnc2)c2ccccc2O1` (stereo unspecified) as the compound, how does the “activity change, negative = inhibition” value read?
The value was 8.83%.

With `O=C(COC(=O)CNC(=O)C1CCCCC1)Nc1cccc(F)c1` as the compound, how does the “activity change, negative = inhibition” value read?
The value was -20%.

For `CC(=O)c1ccc(NC(=O)Cn2c(=O)oc3ccccc32)cc1`, which “activity change, negative = inhibition” value is on record?
Its value is 0.659%.

Which “activity change, negative = inhibition” value does the source give for `Cc1csc2nc(O)c(C(=O)NCCN3CCOCC3)c(=O)n12` here?
The value was -13.4%.

With `CCOc1ccc(C(=O)CCC(=O)NC2=NCCS2)cc1` as the compound, how does the “activity change, negative = inhibition” value read?
The value was -20.4%.

Which Potency does the source give for `CC1=CC(C)(C)Nc2ccc(OC(=O)C(Cc3ccccc3)N3C(=O)C4CCCCC4C3=O)cc21` (stereo unspecified) here?
The Potency was 13.1 µM (active).

Which “activity change, negative = inhibition” value does the source give for `O=C(Cc1ccccc1Cl)N1CCOCC1` here?
The value was 36%.

Which “activity change, negative = inhibition” value does the source give for `CCOc1ccc(NC(=O)CC(Cc2ccc(Cl)cc2)C(=O)O)cc1` (stereo unspecified) here?
The value was 31.6%.

Which Potency does the source give for `CCn1c2ccccc2c2cc(NC(=O)C/C(C)=N/NC(=O)c3ccccc3N)ccc21` here?
Its Potency is 11.7 µM (active).
